Source: PubChem BioAssay AID449762 (Southern Research Specialized Biocontainment Screening …, 2010)
The campaign covered roughly 330,000 compounds. About 1,900 (0.58%) were called active. Not shown: some 4% with an inconclusive outcome. Cut-off read from the data, not from the text of the source: inconclusive = inhibition above about 70% without an active follow-up result; inactive = below that. Not all results are given here. Results with a measured potency or affinity are listed apart.

Test: M. tuberculosis growth inhibition, HTS (AID 449762);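 note: bacterial growth assessed after seven days of incubation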
Conditions: M. tuberculosis H37Rv growth inhibition, 7H9 media; at 25 µM; hits give high values
For CCOC(=O)c1[nH]c(C)c(C(=O)N2CCN(c3ccc(OC)cc3)CC2)c1C, the inhibition was -0.98% (inactive). For CCOC(=O)c1c(C)[nH]c(C(=O)N2CCN(c3ccc(OC)cc3)CC2)c1C, the inhibition was 53.5% (inactive). With C[C@H](CO)N1C[C@H](C)[C@H](CN(C)Cc2ccncc2)Oc2ccc(NC(=O)Nc3ccc(C(F)(F)F)cc3)cc2CC1=O the inhibition was 62.2% (inactive). In the case of C=CCNC(=O)c1ccc(-c2nc(-c3ccccc3)cs2)cc1, the inhibition was 1.66% (inactive). For CN(C)CCCNC(=O)c1ccc(-c2ccccc2)cc1, the inhibition was -5.39% (inactive). For O=C(NN=C1CCCC1)c1cccc(O)c1, the inhibition was -8.1% (inactive). In the case of CCCNC(=O)CSc1n[nH]c(=O)n1CCc1ccccc1, the inhibition was 7.69% (inactive). With CCOC(=O)c1c(NC(=O)CCN2C(=O)c3cccc([N+](=O)[O-])c3C2=O)sc(C(=O)OC(C)C)c1C the inhibition was 3.56% (inactive). In the case of CCOc1ccc(NC(=O)CC2CC(C)(C)OC2=O)cc1 (stereo not given), the inhibition was -2.88% (inactive). In the case of CCOc1ccc(Nc2nc(-c3cccnc3)cs2)cc1, the inhibition was 4.09% (inactive). In the case of CC(=O)Nc1ccc(NC(=O)C(C)OC(=O)c2cc(S(=O)(=O)N(C)C)ccc2N2CCCC2)cc1 (stereo not given), the inhibition was 1.92% (inactive). In the case of Cc1ccc(C2=NC(C)(C)NC2=O)cc1, the inhibition was 11.8% (inactive). For CSc1nccc(N/N=C/c2ccccc2)n1, the inhibition was 0.53% (inactive). With O/N=C/c1ccnc(SCc2ccccc2)n1 the inhibition was 16.4% (inactive). In the case of Clc1ccccc1CNC1CN2CCC1CC2 (stereo not given), the inhibition was -2.13% (inactive). For CC(CN1CCC(O)CC1)c1ccccc1 (stereo not given), the inhibition was -0.24% (inactive). For FC(F)(Cl)c1nnc2ccc(Sc3ccccn3)nn12, the inhibition was 2.59% (inactive). In the case of FC(F)(F)c1nnc2ccc(N3CCCC3)nn12, the inhibition was -7.59% (inactive). With COC(=O)c1cnc2ccccc2n1 the inhibition was -3.05% (inactive). With O=C(OCc1c(F)cccc1Cl)c1cnc2ccccc2n1 the inhibition was 48.8% (inactive). For CC(C)C(NS(=O)(=O)c1cccs1)C(=O)NCCCN1CCCCCC1 (stereo not given), the inhibition was -1.69% (inactive). In the case of COc1ccc(OCCCC(=O)Nc2ccc(N3CCCCC3)cc2)cc1, the inhibition was -1.89% (inactive). With CCCc1nnc(NC(=O)CCC(=O)N2CCN(c3nc(C)cc(C)n3)CC2)s1 the inhibition was 0.06% (inactive). For COc1ccc(S(=O)(=O)Cc2ccc(C(=O)NCCCN3CCc4ccccc4C3)o2)cc1, the inhibition was -0.56% (inactive). For COc1cccc(OC)c1OCCCCCc1c(C)n[nH]c1C, the inhibition was -7.6% (inactive). In the case of COc1cccc(OC)c1OCCCCc1c(C)n[nH]c1C, the inhibition was 4.51% (inactive). In the case of COCC(C)NC(=O)Cc1ccc(F)cc1 (stereo not given), the inhibition was -4.61% (inactive). For COc1ccc(NS(=O)(=O)c2cccc(C(=O)NC3CCN(Cc4ccccc4)CC3)c2)cc1, the inhibition was 6.7% (inactive). In the case of O=C(NC1CCN(Cc2ccccc2)CC1)c1cccc(S(=O)(=O)Nc2ccc(F)cc2)c1, the inhibition was 37.8% (inactive). In the case of COCc1cc(C)nc(SCc2ccccc2)c1C#N, the inhibition was 15.8% (inactive). For COc1ccc(/C=C/C(=O)Oc2cccc(/C=N/NC(=O)c3cccc(F)c3)c2)cc1, the inhibition was 7.76% (inactive). With O=C(Oc1cccc(-n2cnnn2)c1)c1ccccc1Cl the inhibition was -11.6% (inactive). For CCc1ccccc1NC(=O)c1noc(C(C)C)c1[N+](=O)[O-], the inhibition was 2.17% (inactive). For Cc1ccc(NC(=O)c2noc(C(C)C)c2[N+](=O)[O-])cc1, the inhibition was 0.01% (inactive). In the case of COc1ccc(C(C(=O)NC2CCCC2)N(Cc2ccco2)C(=O)c2snc(C(N)=O)c2N)cc1OC (stereo not given), the inhibition was 3.33% (inactive). With COc1cccc(/C=N/NC(=O)c2cccc([N+](=O)[O-])c2)c1OS(=O)(=O)c1ccccc1 the inhibition was -10.3% (inactive). With Cc1nc(-c2ccc(NC(=O)C3CC3)cc2)cs1 the inhibition was 37.4% (inactive). With Cc1cc(Nc2cc(N3CCN(C)CC3)nc(Sc3ccc(NC(=O)C4CC4)cc3)n2)n[nH]1 the inhibition was 3.52% (inactive). In the case of COc1cccc(NC(=O)Cn2c(=O)n(-c3ccccc3)c(=O)c3oc4ccccc4c32)c1, the inhibition was -3.21% (inactive). In the case of Cc1ccc2c(c1)c1c(n2C)C(C(N)=O)CCC1 (stereo not given), the inhibition was -14.2% (inactive). In the case of c1ccc(Cn2c(CNc3nc4ccccc4n3CCN3CCOCC3)nc3ccccc32)cc1, the inhibition was 10.7% (inactive). In the case of Cn1c(CNc2nc3ccccc3n2CCN2CCCCC2)nc2ccccc21, the inhibition was 1.84% (inactive). For Cc1ccc(C(=O)N/C(=C/c2cccs2)C(=O)NCCCn2ccnc2)cc1, the inhibition was -0.44% (inactive). In the case of O=C(NCCCSc1ccccc1)c1cccnc1, the inhibition was 2.65% (inactive). For NC(=O)N/N=C/c1ccc2cccc(OCc3ccccc3)c2n1, the inhibition was 12.6% (inactive). In the case of O=C(Cc1ccccc1)N/N=C/c1ccccn1, the inhibition was -3.52% (inactive). With CC(N)(C(=O)O)c1cccc(OCc2cccc(Cl)c2)c1 (stereo not given) the inhibition was -9.95% (inactive). For CN(C(=O)CSc1nccc(=O)[nH]1)C1CCCCC1, the inhibition was -5.2% (inactive). For CCCn1c(Nc2ccccc2C)nc2ccccc21, the inhibition was -13.5% (inactive). With CCCn1c(Nc2ccccc2)nc2ccccc21 the inhibition was 3.3% (inactive). In the case of CCN1CCN(Cc2cc(Br)ccc2O)CC1, the inhibition was -0.17% (inactive). For CC(C)CCC(C)NC(=O)CN1C(=O)NC(C)(c2ccc3ccccc3c2)C1=O (stereo not given), the inhibition was -6.81% (inactive). With COc1ccc(C(=O)OCC(=O)NC2CC2)cc1F the inhibition was 2.71% (inactive). In the case of NNC(=S)NCc1ccco1, the inhibition was -5.28% (inactive). For CCNC(=S)NCc1ccco1, the inhibition was 8.6% (inactive). For CC[C@@H]1CN(C)[C@H]2Cc3c([nH]c4ccccc34)C(=O)C[C@@H]1[C@@H]2C(=O)OC, the inhibition was -5.83% (inactive). In the case of COc1ccc(C2CC(c3ccc(Cl)cc3)n3nc(N)nc3N2)cc1 (stereo not given), the inhibition was 1.53% (inactive). With CCCc1nn2c(=O)c(C(c3cccc(Cl)c3)c3c(O)nc4sc(CCC)nn4c3=O)c(O)nc2s1 the inhibition was -6.75% (inactive). For COc1ccc(NC(=O)CCc2nnc3ccc(N4CCC(C)CC4)nn23)cc1, the inhibition was -0.59% (inactive). With CCOc1ccc(NC(=O)CCc2nnc3ccc(N4CCN(C)CC4)nn23)cc1 the inhibition was 1.67% (inactive). In the case of O=C1CCCc2c1nc(-c1ccc([N+](=O)[O-])cc1)n2O, the inhibition was 0.46% (inactive). For CC(C)CNC(=O)/C(C#N)=C1\N=C(NC(=O)c2ccco2)c2ccccc21, the inhibition was 12.4% (inactive). In the case of Cc1cc(OC(F)F)ccc1NC(=O)Nc1ccc([N+](=O)[O-])cc1, the inhibition was 17.3% (inactive). For O=C(Nc1ccc(OC(F)F)c(Cl)c1)Nc1ccc2c(c1)OCO2, the inhibition was 5.38% (inactive). In the case of Cc1ncc([N+](=O)[O-])n1CC(=O)NC1CCCCCC1, the inhibition was 0.9% (inactive). In the case of O=C(Cc1ccc([N+](=O)[O-])cc1)OCc1c(F)cccc1Cl, the inhibition was 7.51% (inactive). For CC(C)N(Cc1ccccc1)CC(O)COc1ccc(S(=O)(=O)N2CCOCC2)cc1Cl (stereo not given), the inhibition was 1.09% (inactive). With O=c1cc(-c2ccccc2O)nc(-c2ccccc2)[nH]1 the inhibition was 15.5% (inactive). For Cc1nn(-c2ccc(F)cc2)c(Cl)c1/C=C(\CC(=O)O)c1nc2ccccc2s1, the inhibition was -5.29% (inactive). For COc1ccc(C(=O)COC(=O)[C@H](C)Nc2ccc(C(F)(F)F)cc2[N+](=O)[O-])c(OC)c1, the inhibition was 11.7% (inactive). With Cc1cc(C)c(C(=O)COC(=O)[C@H](C)Nc2ccc(C(F)(F)F)cc2[N+](=O)[O-])c(C)c1 the inhibition was -3.25% (inactive). With CCOC(=O)CSc1cc(C)c(C#N)c2nc3ccccc3n12 the inhibition was 9.77% (inactive). In the case of Cc1cccc(NC(=O)CSc2cc(C)c(C#N)c3nc4ccccc4n23)c1, the inhibition was -1.23% (inactive). For COC(=O)C1=CO[C@@H](O[C@@H]2O[C@H](CO)[C@@H](O)[C@H](O)[C@H]2O)C2C1CC(O)O[C@H]2C (stereo not given in full), the inhibition was -0.01% (inactive). In the case of COc1ccccc1-c1nnn(C/C(N)=N/O)n1, the inhibition was -5.65% (inactive). With Cc1cc(C)c(NC(=O)CSc2nccn2C)c(C)c1 the inhibition was 5.06% (inactive). With COc1ccc(CNC(=O)c2sc3nc4c(c(C(F)(F)F)c3c2N)CCC4)cc1 the inhibition was 0.35% (inactive). For COc1ccc(CNC(=O)c2sc3nc4c(c(C(F)(F)F)c3c2N)CCC4)cc1OC, the inhibition was 38.5% (inactive). With CC(=O)NCCNC(=O)C1CCC(CNc2nc(=S)[nH]c3ccccc23)CC1 (stereo not given) the inhibition was -6.34% (inactive). With CC(C)(C)c1ccc(OCCNC(=O)c2ncn[nH]2)cc1 the inhibition was 31.8% (inactive). In the case of CCOc1cccc(/C=N/NC(=S)Nc2ccccc2[N+](=O)[O-])c1O, the inhibition was 0.56% (inactive). For CCOc1cccc(C=NCCc2ccc(OC)c(OC)c2)c1O, the inhibition was -1.63% (inactive). For COc1cccc(C=Nc2cc(C)cc(C)c2)c1O, the inhibition was 4.13% (inactive). In the case of CCCCNC(=S)N/N=C/c1ccccc1F, the inhibition was 31.4% (inactive). For Cc1ccc([C@@H]2CC=C(C(=O)O)[C@H](c3ccc(F)cc3)N2S(=O)(=O)c2ccc(C)cc2)cc1, the inhibition was 7.16% (inactive). In the case of O=C(O)C(c1ccccc1)N1CCCC1 (stereo not given), the inhibition was -1.43% (inactive). For Nc1ccccc1Sc1ccccc1[N+](=O)[O-], the inhibition was -1.08% (inactive). For Nc1ccccc1SC(C[N+](=O)[O-])c1ccccc1 (stereo not given), the inhibition was 10.3% (inactive). In the case of Cc1ccc(NC(=O)Cn2c3ccc(F)cc3c3nc4n(c(=O)c32)CCS4)cc1F, the inhibition was 6.34% (inactive). In the case of CC(C)(C)c1csc(NC(=O)c2ccncc2)n1, the inhibition was 6.43% (inactive). With CC(C)(C)c1csc(NC(=O)c2ccccc2O)n1 the inhibition was 3.48% (inactive). With O=C(CN1CCN(c2cccc(Cl)c2)CC1)NC1CCCc2ccccc21 (stereo not given) the inhibition was 11.3% (inactive). In the case of O=C(CN1CCN(c2ccccc2Cl)CC1)NC1CCCc2ccccc21 (stereo not given), the inhibition was 7.47% (inactive). In the case of CN(CCNC(=O)C1CCCN(c2ncnc3c2nc2n3CCCCC2)C1)Cc1ccccc1 (stereo not given), the inhibition was -0.58% (inactive). With CC1CCCN(C(=O)CN2C(=O)NC(C)(c3ccc4ccccc4c3)C2=O)C1 (stereo not given) the inhibition was 3.55% (inactive).
